# Laboratory results reported in the supplement of paper PMC8728848.
# Only a selection was taken, and the strongest signals are over-represented in it overall.
# B1: BTL (Bryothamnion triquetrum) (protein)
# chain: ADPICGSSGYSCTTPAILTPKSPGSFPSGYSKVIVTGVGGSYSVYIHRPDGFKVYKASEGGCASFGSYSGGGNSEVGKYGSGGTVVAVACK
# B2: FBG1 (Homo sapiens), Q9UK22 (protein)
# chain: MDGDGDPESVGQPEEASPEEQPEEASAEEERPEDQQEEEAAAAAAYLDELPEPLLLRVLAALPAAELVQACRLVCLRWKELVDGAPLWLLKCQQEGLVPEGGVEEERDHWQQFYFLSKRRRNLLRNPCGEEDLEGWCDVEHGGDGWRVEELPGDSGVEFTHDESVKKYFASSFEWCRKAQVIDLQAEGYWEELLDTTQPAIVVKDWYSGRSDAGCLYELTVKLLSEHENVLAEFSSGQVAVPQDSDGGGWMEISHTFTDYGPGVRFVRFEHGGQDSVYWKGWFGARVTNSSVWVEP
# Legend:
# Assay in all cases: glycan array binding signal (z-score within array); higher = stronger binding
# Settings in all cases: glycan notation: IUPAC condensed, linker removed
# [1] = molecular target: Fuc(a1-2)Gal(b1-3)GalNAc(b1-3)Gal(a1-4)Gal(b1-4)Glc
# Outline: (§1)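 Glycan array data were curated from 3228 arrays in the Consortium for Functional Glycomics database and kept only where the protein sequence was available. Glycan names were converted to IUPAC-condensed notation, and columns mapping to the same glycan were averaged. The binding signal is a within-array Z-score, averaged across arrays of the same protein sequence at different concentrations or buffers and across linkers. Negative Z-scores can be read as non-binding.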
# [2] = molecular target: Fuc(a1-2)Gal(b1-3)GlcNAc(b1-2)Man(a1-3)[Fuc(a1-2)Gal(b1-3)GlcNAc(b1-2)Man(a1-6)]Man(b1-4)GlcNAc(b1-4)[Fuc(a1-6)]GlcNAc
# Outline: as §1
# [3] = molecular target: Fuc(a1-2)Gal(b1-3)[Fuc(a1-4)]GlcNAc
# Outline: as §1
# [4] = molecular target: Fuc(a1-2)Gal6S(b1-4)Glc
# Outline: as §1
# [5] = molecular target: Fuc(a1-4)GlcNAc
# Outline: as §1
# [6] = molecular target: Fuc(b1-3)GlcNAc
# Outline: as §1
# [7] = molecular target: Gal(a1-3)Gal(b1-4)GlcNAc(b1-2)Man
# Outline: as §1
# [8] = molecular target: Gal(a1-3)Gal(b1-4)GlcNAc(b1-3)GalNAc
# Outline: as §1
# [9] = molecular target: Gal(a1-4)Gal(b1-4)GlcNAc(b1-3)Gal(b1-4)Glc
# Outline: as §1
# [10] = molecular target: Gal(b1-3)GalNAc(b1-3)Gal
# Outline: as §1
# [11] = molecular target: Gal(b1-3)GlcNAc(b1-2)Man(a1-3)[Gal(b1-3)GlcNAc(b1-2)Man(a1-6)]Man(b1-4)GlcNAc(b1-4)[Fuc(a1-6)]GlcNAc
# Outline: as §1
# [12] = molecular target: Gal(b1-3)[Fuc(a1-4)]GlcNAc(b1-2)Man
# Outline: as §1
# [13] = molecular target: Gal(b1-4)GlcNAc(b1-2)Man(a1-3)[Gal(b1-4)GlcNAc(b1-2)Man(a1-6)]Man(b1-4)GlcNAc(b1-4)[Fuc(a1-6)]GlcNAc
# Outline: as §1
# [14] = molecular target: Gal(b1-4)GlcNAc(b1-2)Man(a1-3)[Gal(b1-4)GlcNAc(b1-2)Man(a1-6)][Gal(b1-4)GlcNAc(b1-4)]Man(b1-4)GlcNAc(b1-4)[Fuc(a1-6)]GlcNAc
# Outline: as §1
# [15] = molecular target: Gal(b1-4)GlcNAc(b1-2)Man(a1-6)Man(b1-4)GlcNAc(b1-4)GlcNAc
# Outline: as §1
# [16] = molecular target: Gal(b1-4)GlcNAc(b1-2)[Gal(b1-4)GlcNAc(b1-6)]Man(a1-6)[Gal(b1-4)GlcNAc(b1-2)Man(a1-3)]Man(b1-4)GlcNAc(b1-4)[Fuc(a1-6)]GlcNAc
# Outline: as §1
# [17] = molecular target: Gal(b1-4)GlcNAc(b1-3)Gal(b1-3)GalNAc
# Outline: as §1
# [18] = molecular target: Gal(b1-4)GlcNAc(b1-3)Gal(b1-4)GlcNAc
# Outline: as §1
# [19] = molecular target: Gal(b1-4)GlcNAc(b1-3)Gal(b1-4)GlcNAc(b1-2)Man(a1-3)[Gal(b1-4)GlcNAc(b1-3)Gal(b1-4)GlcNAc(b1-2)Man(a1-6)]Man(b1-4)GlcNAc(b1-4)[Fuc(a1-6)]GlcNAc
# Outline: as §1
# [20] = molecular target: Gal(b1-4)GlcNAc(b1-3)Gal(b1-4)GlcNAc(b1-3)Gal(b1-4)GlcNAc(b1-2)Man(a1-3)[Gal(b1-4)GlcNAc(b1-3)Gal(b1-4)GlcNAc(b1-3)Gal(b1-4)GlcNAc(b1-2)Man(a1-6)]Man(b1-4)GlcNAc(b1-4)[Fuc(a1-6)]GlcNAc
# Outline: as §1
# [21] = molecular target: Gal(b1-4)GlcNAc(b1-3)Gal(b1-4)GlcNAc(b1-3)Gal(b1-4)GlcNAc(b1-3)Gal(b1-4)GlcNAc(b1-2)Man(a1-3)[Gal(b1-4)GlcNAc(b1-3)Gal(b1-4)GlcNAc(b1-3)Gal(b1-4)GlcNAc(b1-3)Gal(b1-4)GlcNAc(b1-2)Man(a1-6)]Man(b1-4)GlcNAc(b1-4)[Fuc(a1-6)]GlcNAc
# Outline: as §1
# [22] = molecular target: Gal(b1-4)GlcNAc(b1-3)Gal(b1-4)GlcNAc(b1-3)Gal(b1-4)GlcNAc(b1-3)Gal(b1-4)GlcNAc(b1-3)Gal(b1-4)GlcNAc(b1-2)Man(a1-3)[Gal(b1-4)GlcNAc(b1-3)Gal(b1-4)GlcNAc(b1-3)Gal(b1-4)GlcNAc(b1-3)Gal(b1-4)GlcNAc(b1-3)Gal(b1-4)GlcNAc(b1-2)Man(a1-6)]Man(b1-4)GlcNAc(b1-4)[Fuc(a1-6)]GlcNAc
# Outline: as §1
# [23] = molecular target: Gal(b1-4)GlcNAc(b1-3)Gal(b1-4)GlcNAc(b1-6)[Gal(b1-3)]GalNAc
# Outline: as §1
# [24] = molecular target: Gal6S(b1-3)GlcNAc6S
# Outline: as §1
# [25] = molecular target: Gal6S(b1-4)Glc6S
# Outline: as §1
# [26] = molecular target: GalNAc4S6S(b1-4)GlcNAc
# Outline: as §1
# [27] = molecular target: GlcNAc(a1-3)Gal(b1-4)GlcNAc
# Outline: as §1
# [28] = molecular target: GlcNAc(b1-2)[GlcNAc(b1-6)]Man(a1-6)[GlcNAc(b1-2)Man(a1-3)]Man(b1-4)GlcNAc(b1-4)[Fuc(a1-6)]GlcNAc
# Outline: as §1
# [29] = molecular target: GlcNAc(b1-3)Gal(b1-4)GlcNAc(b1-2)Man(a1-3)[GlcNAc(b1-3)Gal(b1-4)GlcNAc(b1-2)Man(a1-6)]Man(b1-4)GlcNAc(b1-4)GlcNAc
# Outline: as §1
# [30] = molecular target: GlcNAc(b1-3)Gal(b1-4)GlcNAc(b1-3)Gal(b1-4)GlcNAc(b1-2)Man(a1-3)[GlcNAc(b1-3)Gal(b1-4)GlcNAc(b1-3)Gal(b1-4)GlcNAc(b1-2)Man(a1-6)]Man(b1-4)GlcNAc(b1-4)[Fuc(a1-6)]GlcNAc
# Outline: as §1
# [31] = molecular target: Kdn(a2-3)Gal(b1-3)GalNAc
# Outline: as §1
# [32] = molecular target: Man(a1-3)[Man(a1-6)]Man(b1-4)GlcNAc(b1-4)[Fuc(a1-6)]GlcNAc
# Outline: as §1
# [33] = molecular target: Neu5Ac(a2-3)Gal(b1-3)GlcNAc(b1-2)[Neu5Ac(a2-3)Gal(b1-3)GlcNAc(b1-4)]Man(a1-6)[Neu5Ac(a2-3)Gal(b1-3)GlcNAc(b1-2)Man(a1-3)]Man(b1-4)GlcNAc(b1-4)GlcNAc
# Outline: as §1
# [34] = molecular target: Neu5Ac(a2-3)Gal(b1-3)GlcNAc6S
# Outline: as §1
# [35] = molecular target: Neu5Ac(a2-3)Gal(b1-4)GlcNAc(b1-2)Man(a1-3)[Neu5Ac(a2-3)Gal(b1-4)GlcNAc(b1-2)Man(a1-6)]Man(b1-4)GlcNAc(b1-4)[Fuc(a1-6)]GlcNAc
# Outline: as §1
# [36] = molecular target: Neu5Ac(a2-6)Gal(b1-4)GlcNAc(b1-2)Man(a1-3)[Neu5Ac(a2-3)Gal(b1-4)GlcNAc(b1-2)Man(a1-6)]Man(b1-4)GlcNAc(b1-4)GlcNAc
# Outline: as §1
# [37] = molecular target: Neu5Ac(a2-6)Gal(b1-4)GlcNAc(b1-2)Man(a1-3)[Neu5Ac(a2-6)Gal(b1-4)GlcNAc(b1-2)Man(a1-6)]Man(b1-4)GlcNAc(b1-4)[Fuc(a1-6)]GlcNAc
# Outline: as §1
# [38] = molecular target: Neu5Ac(a2-6)Gal(b1-4)GlcNAc(b1-6)[Gal(b1-3)GlcNAc(b1-3)]Gal(b1-4)Glc
# Outline: as §1
# [39] = molecular target: Neu5Ac(a2-8)Neu5Ac(a2-8)Neu5Ac(a2-3)[GalNAc(b1-4)]Gal(b1-4)Glc
# Outline: as §1
# [40] = molecular target: Neu5Ac(b2-6)GalNAc
# Outline: as §1
# [41] = molecular target: Gal(a1-3)Gal
# Outline: as §1
# [42] = molecular target: Gal(b1-4)GlcNAc(b1-3)GalNAc
# Outline: as §1
# [43] = molecular target: Man(a1-2)Man(a1-3)[Man(a1-2)Man(a1-6)]Man(a1-6)[Man(a1-3)[Man(a1-6)]Man(a1-6)]Man(b1-4)GlcNAc(b1-4)GlcNAc
# Outline: as §1
# [44] = molecular target: Man(a1-2)Man(a1-6)[Man(a1-3)]Man(a1-6)[Man(a1-2)Man(a1-2)Man(a1-3)]Man(b1-4)GlcNAc(b1-4)GlcNAc
# Outline: as §1
# [45] = molecular target: Neu5Ac(a2-3)[GalNAc(b1-4)]Gal(b1-4)GlcNAc
# Outline: as §1
# [46] = molecular target: Neu5Gc(a2-3)Gal(b1-3)GlcNAc
# Outline: as §1
binder,measurement,setting,value
B1,glycan array binding signal (z-score),[1],-0.262
same,glycan array binding signal (z-score),[2],2.75
same,glycan array binding signal (z-score),[3],-0.245
same,glycan array binding signal (z-score),[4],-0.244
same,glycan array binding signal (z-score),[5],-0.199
same,glycan array binding signal (z-score),[6],-0.257
same,glycan array binding signal (z-score),[7],-0.311
same,glycan array binding signal (z-score),[8],-0.244
same,glycan array binding signal (z-score),[9],-0.208
same,glycan array binding signal (z-score),[10],-0.22
same,glycan array binding signal (z-score),[11],4.76
same,glycan array binding signal (z-score),[12],-0.111
same,glycan array binding signal (z-score),[13],4.92
same,glycan array binding signal (z-score),[14],0.352
same,glycan array binding signal (z-score),[15],-0.192
same,glycan array binding signal (z-score),[16],6.49
same,glycan array binding signal (z-score),[17],-0.107
same,glycan array binding signal (z-score),[18],-0.27
same,glycan array binding signal (z-score),[19],6.38
same,glycan array binding signal (z-score),[20],5.89
same,glycan array binding signal (z-score),[21],4.48
same,glycan array binding signal (z-score),[22],4.45
same,glycan array binding signal (z-score),[23],-0.128
same,glycan array binding signal (z-score),[24],-0.24
same,glycan array binding signal (z-score),[25],-0.18
same,glycan array binding signal (z-score),[26],-0.129
same,glycan array binding signal (z-score),[27],-0.194
same,glycan array binding signal (z-score),[28],4.85
same,glycan array binding signal (z-score),[29],-0.193
same,glycan array binding signal (z-score),[30],4.09
same,glycan array binding signal (z-score),[31],-0.259
same,glycan array binding signal (z-score),[32],4.2
same,glycan array binding signal (z-score),[33],-0.099
same,glycan array binding signal (z-score),[34],-0.24
same,glycan array binding signal (z-score),[35],5.15
same,glycan array binding signal (z-score),[36],-0.249
same,glycan array binding signal (z-score),[37],8.12
same,glycan array binding signal (z-score),[38],-0.204
same,glycan array binding signal (z-score),[39],-0.289
same,glycan array binding signal (z-score),[40],-0.274
B2,glycan array binding signal (z-score),[1],0.049
same,glycan array binding signal (z-score),[41],-0.252
same,glycan array binding signal (z-score),[42],5.13
same,glycan array binding signal (z-score),[43],4.33
same,glycan array binding signal (z-score),[44],4.93
same,glycan array binding signal (z-score),[45],-0.217
same,glycan array binding signal (z-score),[46],-0.177
